{
  "source": "PubChem BioAssay (NCI)",
  "note": "Values joined by “and” are separate entries in the source; they are usually repeats but may differ in a detail not shown here. Equal values may be shown once. The panel holds about 83,000 compounds, 20% with a hit somewhere; the sample as a whole holds those more often.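 48-hour exposure, single concentration, 96-well plates; percent growth endpoint where 0 means no net growth. Active: below 10.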 Active and inactive are the calls of the source.",
  "data": [
    {"test_system": "MDA-MB-468 breast", "test": "NCI-60 one-dose screen, 48 h (100 = growth as untreated, 0 = no growth, -100 = all killed)", "conditions": "10 µM unless noted", "values": [
      {"smiles": "O=[N+]([O-])c1ccc(Oc2nc(Nc3ccc(O[C@H]4CO[C@H]5[C@@H]4OC[C@@H]5O)c(Cl)c3)ncc2F)c(Cl)c1", "growth": "15.8% (inactive)"},
      {"smiles": "COc1cccc(/C=C/C(=O)c2cc3c(N)c(C(=O)Nc4ccccc4C)sc3nc2C)c1", "growth": "16.7% (inactive)"},
      {"smiles": "Cc1[nH]c2ccc(F)cc2c1CCNC(=O)C1CCN(C(=O)c2ccccc2)CC1", "growth": "87.7% [25 µM] (inactive)"},
      {"smiles": "CCOc1cc2ncc(C#N)c(Nc3ccc(OCc4ccccn4)c(Cl)c3)c2cc1NC(=O)/C=C/CN(C)C", "growth": "-35.1% (active)"},
      {"smiles": "O=C(CC(O)c1ccncc1)c1ccccc1", "note": "(stereo not given)", "growth": "-50.3% (active)"},
      {"smiles": "COc1cc2nc(-c3ccc(C(F)(F)F)cc3)cc(OCCCN3CCCC3)c2cc1OC", "growth": "43.8% (inactive)"},
      {"smiles": "CN1CCN(CCCN2c3ccccc3Sc3ccc(Cl)cc32)CC1", "growth": "-0.133% (active) and 70.8% (inactive)"},
      {"smiles": "CCN(CC)c1ccc2nc3ccc(=[N+](CC)CC)cc-3oc2c1", "growth": "-46.6% (active)"},
      {"smiles": "CC(/C=N/NC(N)=S)Cc1ccc(C(C)C)cc1", "note": "(stereo not given)", "growth": "42.1% (inactive)"},
      {"smiles": "COc1ccccc1NC(=O)Cn1cc(CN2CCN(c3ccnc4cc(Cl)ccc34)CC2)nn1", "growth": "80.8% (inactive)"},
      {"smiles": "COc1ccc(-c2ccc(-c3ccc(C(=N)N)o3)o2)cc1", "growth": "15.3% (inactive)"},
      {"smiles": "CC(=S)Nc1ccccc1", "growth": "103% (inactive)"},
      {"smiles": "COc1cc(-c2nn(-c3ccc(C(=O)O)cc3)cc2C(=O)O)ccc1O", "growth": "103% (inactive)"},
      {"smiles": "O=C(Nc1cccc(NC(=O)C2CCCCC2)c1)c1ccccn1", "growth": "116% (inactive)"},
      {"smiles": "CCCCCC(=O)Oc1ccc(/C(=C(\\C)c2ccccc2)c2ccc(OCCN3CCCCC3)cc2)cc1", "growth": "75.7% (inactive)"},
      {"smiles": "O=C(/C(Br)=C/c1ccccc1)c1ccccc1", "growth": "-31.9% (active)"},
      {"smiles": "CCOC(=O)c1c2c(n3ccc(NC(=O)CCN4CCOCC4)cc13)C(=O)c1ncccc1C2=O", "growth": "49.7% (inactive)"},
      {"smiles": "Nc1nc2c(c3ncncc13)C(c1cccc(C(F)(F)F)c1)Cc1ncncc1-2", "note": "(stereo not given)", "growth": "-10.4% (active)"},
      {"smiles": "C=C1C(=O)C2CCN1CC2", "growth": "101% (inactive)"},
      {"smiles": "CCN1C(=S)N(CC)C2C1NC(=S)N2/N=C/C=C/c1ccccc1OC", "note": "(stereo not given)", "growth": "9.04% (active)"},
      {"smiles": "OC(CCC(O)(c1ccccc1)c1ccccc1)(c1ccccc1)c1ccccc1", "growth": "93.6% (inactive)"},
      {"smiles": "COc1cc(C2CC(c3cc(OC)c(OCCCOc4ccc(-n5c(/C=C/c6ccccc6)nc6ccccc6c5=O)cc4)c(OC)c3)=NO2)cc(OC)c1OC", "note": "(stereo not given)", "growth": "104% (inactive)"},
      {"smiles": "CCOC(=O)C(C#N)Cc1ccccc1", "note": "(stereo not given)", "growth": "115% (inactive)"},
      {"smiles": "COc1ccc2c(O)c(/C=C3\\N=Nc4ncccc43)oc2c1C[C@H]1CCNC[C@H]1F", "growth": "-39% (active)"},
      {"smiles": "Cc1ccc(NC(=O)c2[nH]c(SCCN(C)C)nc2-c2ccc(F)cc2)cc1Nc1ccc2ncn(C)c(=O)c2c1", "growth": "92.1% (inactive)"},
      {"smiles": "COc1cc(C2C=C(c3ccc(Cl)c(Cl)c3)N=C3SC(C)=CN32)cc(OC)c1OC", "note": "(stereo not given)", "growth": "62.5% (inactive)"},
      {"smiles": "CCCCCCCCCc1ccc(OC(C)=O)cc1", "growth": "104% (inactive)"},
      {"smiles": "O=c1[nH]c2ccccc2cc1-c1nc2ccc(Cl)cc2[nH]1", "growth": "60.7% (inactive)"},
      {"smiles": "COc1ccc(C(=O)/C=C/c2c(C(F)(F)F)nc3ccccn23)cc1OC", "growth": "-59.9% (active)"},
      {"smiles": "N[C@@H](CO)C(=O)O", "growth": "103% (inactive)"},
      {"smiles": "CCC(=O)Nc1cc(Nc2cc(NC3CC3)n3ncc(C#N)c3n2)ccc1C", "growth": "1.64% (active)"},
      {"smiles": "CCCCCCCCN1C(=O)/C(=c2\\sc3n(c2=O)C2C(NN=3)N(CC)C(=O)N2CC)c2ccccc21", "note": "(stereo not given)", "growth": "68.3% (inactive)"},
      {"smiles": "COc1ccc(C(O)c2cc3c(N)c(C(=O)Nc4cccc(Br)c4C)sc3nc2C)cc1", "note": "(stereo not given)", "growth": "7.52% (active)"},
      {"smiles": "CN(C)c1ncc(C#Cc2c(F)cccc2F)c2ccccc12", "growth": "-7.26% (active)"},
      {"smiles": "Cc1c(Cn2c(C)nc3c(C(=O)O)cc(N4CCOCC4)cc32)cccc1C(F)(F)F", "growth": "104% (inactive)"},
      {"smiles": "COc1cc(/C=C/C(=O)N2CCC=CC2=O)cc(OC)c1OC", "growth": "22.7% (inactive)"},
      {"smiles": "O=C1CCC(NC(=S)Nc2ccccc2)N1", "note": "(stereo not given)", "growth": "112% (inactive)"},
      {"smiles": "CC(C)N(CCOc1ccc(-c2nc3sccn3c2-c2ccnc(S(C)(=O)=O)n2)cc1)C(C)C", "growth": "9.31% (active)"},
      {"smiles": "Cc1cc2nc3c4cccc(O)c4n(CCN(C)C)c3nc2cc1C", "growth": "0.835% (active)"},
      {"smiles": "Cn1cc(-c2[nH]c3cc(NC(=O)[C@H](N)C4CCCCC4)cc4c3c2C=NNC4=O)cn1", "growth": "-83.3% (active)"}
    ]}
  ]
}
